Bioassay records deposited in PubChem by Sanford-Burnham Center for Chemical Genomics.
Artemis inh: Artemis endonuclease inhibitors, primary screen, biochemical, fluorescence intensity, FAM/BHQ-1 hairpin substrate. Protein artemis (Homo sapiens), Q96SD1. recombinant Artemis, quenched FAM hairpin cleavage fluorescence. inhibition, % at 10 µM. 0.78% of 30,000 active. AID 686954, 2013;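 active means at 10 µM dose, at least 30% inhibition, measured as corrected fluorescence normalized to stimulator and neutral control wells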
Target sequence (Q96SD1 whole entry, looked up): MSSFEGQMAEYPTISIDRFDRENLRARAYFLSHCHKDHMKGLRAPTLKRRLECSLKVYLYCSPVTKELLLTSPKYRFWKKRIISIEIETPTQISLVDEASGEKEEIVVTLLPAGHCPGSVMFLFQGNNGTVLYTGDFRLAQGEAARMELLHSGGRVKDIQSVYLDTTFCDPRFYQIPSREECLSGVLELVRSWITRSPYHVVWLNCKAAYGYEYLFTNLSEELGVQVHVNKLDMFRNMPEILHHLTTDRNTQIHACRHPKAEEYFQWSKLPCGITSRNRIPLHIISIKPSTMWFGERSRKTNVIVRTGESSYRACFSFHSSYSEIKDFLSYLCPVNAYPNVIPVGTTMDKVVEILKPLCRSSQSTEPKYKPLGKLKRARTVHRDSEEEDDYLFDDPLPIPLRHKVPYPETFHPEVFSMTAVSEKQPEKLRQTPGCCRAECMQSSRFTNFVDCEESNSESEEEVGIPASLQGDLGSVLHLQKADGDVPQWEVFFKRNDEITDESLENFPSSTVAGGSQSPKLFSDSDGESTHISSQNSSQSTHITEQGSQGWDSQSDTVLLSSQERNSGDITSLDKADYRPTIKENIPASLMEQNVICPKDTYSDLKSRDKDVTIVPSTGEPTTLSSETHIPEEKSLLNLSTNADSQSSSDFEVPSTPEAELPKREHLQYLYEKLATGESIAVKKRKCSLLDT
Hits are given with their value; n = inactive. The full list was thinned out, with hits kept by preference.

SMILES	Artemis inh
CCCOc1ccccc1C1CC(=O)Nc2cc3c(cc21)OCCO3 (configuration not stated)	n
CC(C(=O)O)N1C(=O)/C(=C/C=C/c2ccco2)SC1=S (configuration not stated)	40
Cc1ccc(NC2=C/C(=N\S(=O)(=O)c3cccs3)c3ccccc3C2=O)c(C)c1	52.6
Cc1ccc2cc(CN(Cc3ccco3)C(=O)c3cccs3)c(=O)[nH]c2c1	n
Cc1ccc(NC(=O)c2sc3nc4c(c(-c5ccco5)c3c2N)CCC4)cc1	n
Cc1nc2ccc(S(=O)(=O)NCC(=O)N3CCC(N4CCCCC4)CC3)cc2s1	n
Cc1ccc(CNC(=O)c2cc3c(=O)n4ccccc4nc3n(Cc3ccco3)c2=N)cc1	41
O=C(CCN1C(=O)C2C3C=CC(C3)C2C1=O)NCC1CCCO1 (configuration not stated)	n
CCOC(=O)N1CCN(c2cc(NCCC(=O)O)c3c4c(onc24)-c2ccccc2C3=O)CC1	33.0
CN(CCc1ccccn1)C(=O)c1nn2c(C(F)(F)F)cc(-c3ccco3)nc2c1Cl	n
O=c1ccc2cc3c([nH]c4ccc(Br)cc43)oc-2c1O	81
COc1cccc(NC(=O)C2C3CC4OC(=O)C2C4C3)c1 (configuration not stated)	n
Clc1ccc(Cn2cc(/C=N/n3cnnc3)c3ccccc32)cc1	n
CCOC(=O)c1nnn(-c2nonc2N)c1COc1cc(C)c(Cl)c(C)c1	n
Cc1nnc(NCCN2CCOCC2)[nH]c1=O	n
C=CCSc1nnc(-c2ccccc2N=Cc2c(C)[nH]n(-c3ccccc3)c2=O)c(=O)[nH]1	n
Cc1[nH]c2ccc(Br)cc2c(=O)c1CN1CCOCC1	n
Cc1cc(Nc2nc3ccccc3[nH]c2=O)n(-c2ccccc2)n1	n
CCc1ccc(NC(=O)CSc2nnc(-c3cccs3)n2CC)cc1	n
C/C(=N\O)c1ccccc1C(=O)O	46
CCOC(=O)C(NC(=O)C1CCCN1C(=O)OCc1ccccc1)C(=O)OCC (configuration not stated)	n
O=C(Nc1ccc(O)cc1)c1cc2n(n1)C(C(F)(F)F)CC(c1ccco1)N2 (configuration not stated)	n
O=[N+]([O-])c1cc(/C=N/N2CCN(C3c4ccccc4-c4ccccc43)CC2)ccc1Cl	n
Cc1nnc2sc(-c3ccc(-c4ccc(Cl)c(C(F)(F)F)c4)o3)nn12	n
CCCC(=O)Nc1ccc(Br)c(Cl)c1	n
SMILES	Artemis inh
CSc1nnc(-c2ccccc2N=Cc2c(C)[nH]n(-c3ccc4ccccc4c3)c2=O)c(=O)[nH]1	31.9
O=c1c2ccccc2nc(-c2ccco2)n1/N=C/c1ccccc1O	n
CC1=NN(c2cccc(C(=O)O)c2)C(=O)/C1=C\C=C\c1ccco1	30.9
N#Cc1ccsc1NC(=O)CSc1ncnc2ccccc12	n
Cc1[nH]n(-c2ccccc2)c(=O)c1C=Nc1cnc2ccccc2c1	n
O=C(COC(=O)c1cc(-c2ccco2)nc2ccccc12)NCc1ccc2c(c1)OCO2	n
Cc1cc(C)n(-c2nc(Nc3ccccc3C(F)(F)F)nc(-n3nc(C)cc3C)n2)n1	57
O=C(Cn1cnc2c(cnn2-c2ccc(F)cc2)c1=O)OCc1ccccc1	n
COC(=O)Oc1ccc(/C=N/NC(=O)CSCc2ccccc2Br)cc1OC	n
CC(=O)Nc1ccc(OCC(O)CN2CCN(c3ccc(Cl)cc3)CC2)cc1 (configuration not stated)	n
CCOC(=O)N1CCN(c2cc(=O)n(C3CCCCC3)c(=O)[nH]2)CC1	n
COc1ccc(OC)c(C(=O)COC(=O)c2ccc(C)o2)c1	n
C(=N\N1CCN(C2c3ccccc3-c3ccccc32)CC1)/c1cccnc1	n
COC(=O)COc1ccc(C2NC(=O)NC(c3ccccc3)=C2C(C)=O)cc1OC (configuration not stated)	n
CC(C)N(CCCNC(=O)C1CCN(S(=O)(=O)N2CCOCC2)CC1)Cc1ccccc1	n
CCOC(=O)c1c(C)[nH]c(C=Nc2ccc(OC)cc2)c1O	n
CC1(C)Oc2ccc(C(=O)N3CCc4ccccc43)cc2N(CC(=O)N2CCCC2)C1=O	n
CC(=O)N(CCCCN1C(=O)c2ccccc2C1=O)c1ccc(C)cc1	n
COc1cc(OC)cc(-c2nnc(SCC(=O)N3CCOCC3)o2)c1	n
COCCCn1c(=N)c(C(=O)NC2CCCCC2)cc2c(=O)n3ccccc3nc21	n
CCOC(=O)C1=C(CSc2nc3c(cc2C#N)CN(C)CC3)OC(N)=C(C#N)C1c1ccc(F)cc1 (configuration not stated)	n
COc1ccc(-c2nn(-c3ccccc3)cc2CO)cc1	n
CCSC1=N/C(=C\c2ccc3c(c2)OCO3)C(=O)S1	n
Cc1ccc(NCN2C(=O)c3ccccc3C2=O)c(C)c1	n
CCCCCCSc1nc(O)c(C2OC(=O)c3c2ccc(OC)c3OC)c(=O)n1CC (configuration not stated)	n
SMILES	Artemis inh
COc1ccccc1NC(=O)Cn1nnc(-c2ccccc2NC(=O)c2cccs2)n1	n
COc1ccc(C)cc1NC(=O)CN(C)S(=O)(=O)c1cccs1	n
O=C(NC12CC3CC(CC(C3)C1)C2)c1ccc(COc2ccc(Cl)cc2[N+](=O)[O-])o1	n
COc1ccc(C2NC(=O)NC3=C2CCc2ccccc23)cc1 (configuration not stated)	44
CN1CCN(C(=O)CCc2nc3ccccc3c(=O)[nH]2)CC1	n
N#Cc1c(NC(=O)CSc2ncnc3sccc23)oc(-c2ccco2)c1-c1ccco1	31
Cc1nnc(-c2ccccc2)c(=O)n1/N=C/c1c(O)ccc2ccccc12	46.5
O=C(Nc1ccc2nc(-c3ccco3)c(-c3ccco3)nc2c1)NC1CC1	50
CCOc1cc(C2C(C(=O)c3ccc(C)o3)=C(O)C(=O)N2CCc2ccccc2)ccc1O (configuration not stated)	32
C=CCOc1ccc(C2C(C#N)=C(N)N(Nc3ccccc3)C3=C2C(=O)CCC3)cc1OC (configuration not stated)	n
COc1ccc(NC(=O)CSc2nnc(Cn3cnc4ccccc43)n2C)cc1	n
O=C(O)CC(NCc1ccco1)C(=O)OCC1CCCO1 (configuration not stated)	n
CC1=C(C(=O)Nc2ccccc2)C(c2ccc(C)o2)n2c(s/c(=C\c3ccco3)c2=O)=N1 (configuration not stated)	n
COC(=O)c1ccc(N2C(=O)c3ccc(OC)c(OC)c3C2=O)cc1	n
COc1ccc(CC(=O)OCC(=O)Nc2ncc(Cl)cc2Cl)cc1	n
CC1=NN(C(=O)c2c(Br)cnn2C)C(O)(C(F)(F)F)C1 (configuration not stated)	n
O=S(=O)(NCc1csc(-c2cccnc2)n1)c1ccc2c(c1)OCCO2	n
COCCNC(=O)c1c(N)n(CCC2=CCCCC2)c2nc3ccccc3nc12	n
Cc1ccccc1C(=O)NC(C)c1ccc2c(c1)CCCC2 (configuration not stated)	n
CCCc1cc(C(=O)N/N=C/c2ccc(C)o2)c2ccccc2n1	n
O=C1CCCN1CC(CN1CCOCC1)Sc1nc2ccccc2c(=O)n1-c1ccccc1 (configuration not stated)	33
CCn1nc(CC(=O)Nc2nnc(CC(=O)N3CCOCC3)s2)c2ccccc2c1=O	n
CC1CCCCN1C(=O)c1ccc(S(=O)(=O)N2CCCCC2C)cc1 (configuration not stated)	n
CCC1CCCCN1S(=O)(=O)c1ccc(C(=O)Nc2nnc(-c3ccccc3Cl)o2)cc1 (configuration not stated)	36
COc1ccc(OC)c(NC(=O)c2ccccc2NS(=O)(=O)c2cccc3cccnc23)c1	n
O=C(c1cccc(-c2nnc(-c3ccccc3)o2)c1)N1CCCCC1	n
COc1ccc(-c2noc(C)c2-c2ccc3ccccc3n2)c(O)c1	n
O=[N+]([O-])c1ccc(-c2csc3[n+]2CCS3)cc1	n
CNC(=O)CC(=O)Nc1ccccc1C(=O)O	n
Cc1[nH]n2c(=O)c3c(nc2c1-c1ccc(Cl)cc1)CCC3	n
